# Test results published in publication PMC10812921, “Transcriptional Coactivator BOB1 (OBF1, OCA-B) Modulates the Specificity of DNA Recognition by the POU-Domain Factors OCT1 and OCT2 in a Monomeric Configuration”.
# Experiments:
# [1] = molecular target: POU1 (OCT1 POU domain) (human, UniProt P14859 260-458); assay: EMSA-SELEX-seq; no BOB1; 20 mM Tris-HCl pH 7.6, 140 mM NaCl, 10% glycerol, 0.5 mM EDTA, 0.05% Triton X-100, 0.1 mg/mL BSA, 0.1 mg/mL poly(dI-dC), 5 mM DTT, room temperature, 20 min; high values mean tight binding; conditions: protein: recombinant; dsDNA, one strand shown
# Chain of POU1 (OCT1 POU domain) (P14859 260-458): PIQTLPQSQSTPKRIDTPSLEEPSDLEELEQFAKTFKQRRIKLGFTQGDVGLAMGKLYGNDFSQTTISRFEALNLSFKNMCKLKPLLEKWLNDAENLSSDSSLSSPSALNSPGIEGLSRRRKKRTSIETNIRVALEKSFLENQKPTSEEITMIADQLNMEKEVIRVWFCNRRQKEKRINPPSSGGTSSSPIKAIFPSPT
# Outline: (§1)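 Binding preference is reported as the percentage of sequenced 8-mers that match a motif pattern. Tagged POU-domain proteins were made in E. coli BL21, purified under denaturing conditions and renatured. A 30 ng portion was combined with 300 ng of a PCR-amplified double-stranded random 35-nt library, with or without 28 ng coactivator protein, in 20 μL Tris–HCl pH 7.6 binding buffer for 20 min at RT. Complex bands were excised from native 6% PAGE, eluted and PCR-amplified over four rounds before Illumina sequencing.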
# [2] = molecular target: T1, POU2 (OCT2 POU domain) (human, UniProt P09086 175-386); assay: as above; conditions: protein: recombinant; dsDNA, one strand shown
# T1 sequence: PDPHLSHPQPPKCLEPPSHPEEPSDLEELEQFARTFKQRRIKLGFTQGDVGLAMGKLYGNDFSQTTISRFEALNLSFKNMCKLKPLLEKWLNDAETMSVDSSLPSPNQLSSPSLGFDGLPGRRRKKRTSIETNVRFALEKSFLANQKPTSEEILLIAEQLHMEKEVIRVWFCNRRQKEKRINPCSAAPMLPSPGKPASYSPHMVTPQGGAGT
# Outline: as §1
# [3] = molecular target: POU1 (OCT1 POU domain);BOB1 (OBF1, OCA-B) (human;human, UniProt P14859;Q16633 260-458;1-256, |); assay: EMSA-SELEX-seq; with BOB1 (ternary complex band); 20 mM Tris-HCl pH 7.6, 140 mM NaCl, 10% glycerol, 0.5 mM EDTA, 0.05% Triton X-100, 0.1 mg/mL BSA, 0.1 mg/mL poly(dI-dC), 5 mM DTT, room temperature, 20 min; high values mean tight binding; conditions: protein: recombinant;recombinant; copies: 1;1; dsDNA, one strand shown
# Outline: as §1
# [4] = molecular target: T2, POU2 (OCT2 POU domain);BOB1 (OBF1, OCA-B) (human;human, UniProt P09086;Q16633 175-386;1-256, |); assay: as above; conditions: protein: recombinant;recombinant; copies: 1;1; dsDNA, one strand shown
# T2 sequence 1: T1 sequence
# T2 sequence 2: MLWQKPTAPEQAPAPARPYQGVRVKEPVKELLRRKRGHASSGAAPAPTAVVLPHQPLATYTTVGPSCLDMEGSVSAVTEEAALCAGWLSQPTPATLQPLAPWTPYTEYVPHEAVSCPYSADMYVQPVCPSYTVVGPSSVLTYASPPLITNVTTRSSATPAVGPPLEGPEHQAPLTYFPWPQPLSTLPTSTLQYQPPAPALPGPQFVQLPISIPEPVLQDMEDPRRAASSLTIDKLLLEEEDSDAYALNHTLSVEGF
# Outline: as §1
Sequence,binding signal [1],binding signal [2],binding signal [3],binding signal [4]
AGCATAAT,0.269 % of ANNNNAAN 8-mers,0.277 % of ANNNNAAN 8-mers,0.0757 % of ANNNNAAN 8-mers,0.106 % of ANNNNAAN 8-mers
AAATTAAT,0.415 % of ANNNNAAN 8-mers,0.478 % of ANNNNAAN 8-mers,0.244 % of ANNNNAAN 8-mers,0.287 % of ANNNNAAN 8-mers
AAGACAAC,0.0168 % of ANNNNAAN 8-mers,0.019 % of ANNNNAAN 8-mers,0.0195 % of ANNNNAAN 8-mers,0.0157 % of ANNNNAAN 8-mers
ATTGCAAT,0.0561 % of ANNNNAAN 8-mers,0.061 % of ANNNNAAN 8-mers,0.0523 % of ANNNNAAN 8-mers,0.0479 % of ANNNNAAN 8-mers
AAACGAAG,0.045 % of ANNNNAAN 8-mers,0.0483 % of ANNNNAAN 8-mers,0.0589 % of ANNNNAAN 8-mers,0.0528 % of ANNNNAAN 8-mers
AGTCAAAC,0.0763 % of ANNNNAAN 8-mers,0.042 % of ANNNNAAN 8-mers,0.122 % of ANNNNAAN 8-mers,0.0545 % of ANNNNAAN 8-mers
AGCACAAG,0.0168 % of ANNNNAAN 8-mers,0.0196 % of ANNNNAAN 8-mers,0.0183 % of ANNNNAAN 8-mers,0.0124 % of ANNNNAAN 8-mers
AACAAAAT,0.119 % of ANNNNAAN 8-mers,0.0926 % of ANNNNAAN 8-mers,0.14 % of ANNNNAAN 8-mers,0.0982 % of ANNNNAAN 8-mers
ATGACAAA,0.0622 % of ANNNNAAN 8-mers,0.0639 % of ANNNNAAN 8-mers,0.0539 % of ANNNNAAN 8-mers,0.0479 % of ANNNNAAN 8-mers
AAGTAAAT,0.19 % of ANNNNAAN 8-mers,0.146 % of ANNNNAAN 8-mers,0.227 % of ANNNNAAN 8-mers,0.147 % of ANNNNAAN 8-mers
ACGAGAAG,0.0217 % of ANNNNAAN 8-mers,0.0288 % of ANNNNAAN 8-mers,0.0269 % of ANNNNAAN 8-mers,0.0347 % of ANNNNAAN 8-mers
ATGCCAAG,0.0305 % of ANNNNAAN 8-mers,0.0357 % of ANNNNAAN 8-mers,0.025 % of ANNNNAAN 8-mers,0.0248 % of ANNNNAAN 8-mers
ACTCAAAG,0.0336 % of ANNNNAAN 8-mers,0.0242 % of ANNNNAAN 8-mers,0.0367 % of ANNNNAAN 8-mers,0.0165 % of ANNNNAAN 8-mers
ACTGCAAA,0.0416 % of ANNNNAAN 8-mers,0.0397 % of ANNNNAAN 8-mers,0.0535 % of ANNNNAAN 8-mers,0.0264 % of ANNNNAAN 8-mers
ATTTGAAC,0.0496 % of ANNNNAAN 8-mers,0.0558 % of ANNNNAAN 8-mers,0.0745 % of ANNNNAAN 8-mers,0.0553 % of ANNNNAAN 8-mers
AACTAAAC,0.0225 % of ANNNNAAN 8-mers,0.0299 % of ANNNNAAN 8-mers,0.0289 % of ANNNNAAN 8-mers,0.0264 % of ANNNNAAN 8-mers
AATCGAAG,0.0408 % of ANNNNAAN 8-mers,0.0547 % of ANNNNAAN 8-mers,0.0531 % of ANNNNAAN 8-mers,0.0495 % of ANNNNAAN 8-mers
AGATGAAT,0.119 % of ANNNNAAN 8-mers,0.171 % of ANNNNAAN 8-mers,0.0765 % of ANNNNAAN 8-mers,0.09 % of ANNNNAAN 8-mers
ATAACAAG,0.0458 % of ANNNNAAN 8-mers,0.0621 % of ANNNNAAN 8-mers,0.0355 % of ANNNNAAN 8-mers,0.0462 % of ANNNNAAN 8-mers
ACCTTAAG,0.0198 % of ANNNNAAN 8-mers,0.0219 % of ANNNNAAN 8-mers,0.0187 % of ANNNNAAN 8-mers,0.0281 % of ANNNNAAN 8-mers
AAGCCAAG,0.0271 % of ANNNNAAN 8-mers,0.0184 % of ANNNNAAN 8-mers,0.0168 % of ANNNNAAN 8-mers,0.019 % of ANNNNAAN 8-mers
ACCCAAAC,–,–,0.0164 % of ANNNNAAN 8-mers,0.0107 % of ANNNNAAN 8-mers
AGCCCAAC,–,–,0.0105 % of ANNNNAAN 8-mers,0.0124 % of ANNNNAAN 8-mers
AACCCAAG,0.0111 % of ANNNNAAN 8-mers,0.015 % of ANNNNAAN 8-mers,0.0144 % of ANNNNAAN 8-mers,–
ACCTCAAC,–,–,0.0129 % of ANNNNAAN 8-mers,0.0107 % of ANNNNAAN 8-mers
AGGGAAAC,0.0648 % of ANNNNAAN 8-mers,0.0518 % of ANNNNAAN 8-mers,0.0991 % of ANNNNAAN 8-mers,0.0413 % of ANNNNAAN 8-mers
ATCCGAAA,0.0305 % of ANNNNAAN 8-mers,0.0374 % of ANNNNAAN 8-mers,0.0308 % of ANNNNAAN 8-mers,0.0338 % of ANNNNAAN 8-mers
